Data: PubChem BioAssay
Records with an inconclusive call do not appear. Active and inactive are the calls of the source.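 The calls were made as follows, unless noted: active = RAM network inhibition above 8.4% in each of two replicates, 3 SD over the compound average; inconclusive = above 8.4% inhibition in only one replicate; inactive = 8.4% inhibition or less in each replicate.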

How the values were obtained:
[1] = Her2 expression decrease, cell viability multiplex – SKBR3 breast tumor cells, AlphaScreen, ATP viability, primary screen (AID 461;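 active = Her2 level under about 52% in both replicate screens, with viability over 70% of control, limit read from the data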;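 as to Her2 level: lower value means less Her2 protein in the cells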;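 as to viability: percent of carrier control wells set as 100% viability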); details: SKBR3 Her2 protein level, 18-24 h, measured here: SKBR3 viability, ATP luminescence, at 10 µM
[2] = molecular target: Receptor tyrosine-protein kinase erbB-2 (Homo sapiens) (UniProt P04626); experiment: as above; details: 18-24 h, at 10 µM, stronger effect = lower value
Chain of Receptor tyrosine-protein kinase erbB-2 (Homo sapiens) (P04626 whole entry, looked up): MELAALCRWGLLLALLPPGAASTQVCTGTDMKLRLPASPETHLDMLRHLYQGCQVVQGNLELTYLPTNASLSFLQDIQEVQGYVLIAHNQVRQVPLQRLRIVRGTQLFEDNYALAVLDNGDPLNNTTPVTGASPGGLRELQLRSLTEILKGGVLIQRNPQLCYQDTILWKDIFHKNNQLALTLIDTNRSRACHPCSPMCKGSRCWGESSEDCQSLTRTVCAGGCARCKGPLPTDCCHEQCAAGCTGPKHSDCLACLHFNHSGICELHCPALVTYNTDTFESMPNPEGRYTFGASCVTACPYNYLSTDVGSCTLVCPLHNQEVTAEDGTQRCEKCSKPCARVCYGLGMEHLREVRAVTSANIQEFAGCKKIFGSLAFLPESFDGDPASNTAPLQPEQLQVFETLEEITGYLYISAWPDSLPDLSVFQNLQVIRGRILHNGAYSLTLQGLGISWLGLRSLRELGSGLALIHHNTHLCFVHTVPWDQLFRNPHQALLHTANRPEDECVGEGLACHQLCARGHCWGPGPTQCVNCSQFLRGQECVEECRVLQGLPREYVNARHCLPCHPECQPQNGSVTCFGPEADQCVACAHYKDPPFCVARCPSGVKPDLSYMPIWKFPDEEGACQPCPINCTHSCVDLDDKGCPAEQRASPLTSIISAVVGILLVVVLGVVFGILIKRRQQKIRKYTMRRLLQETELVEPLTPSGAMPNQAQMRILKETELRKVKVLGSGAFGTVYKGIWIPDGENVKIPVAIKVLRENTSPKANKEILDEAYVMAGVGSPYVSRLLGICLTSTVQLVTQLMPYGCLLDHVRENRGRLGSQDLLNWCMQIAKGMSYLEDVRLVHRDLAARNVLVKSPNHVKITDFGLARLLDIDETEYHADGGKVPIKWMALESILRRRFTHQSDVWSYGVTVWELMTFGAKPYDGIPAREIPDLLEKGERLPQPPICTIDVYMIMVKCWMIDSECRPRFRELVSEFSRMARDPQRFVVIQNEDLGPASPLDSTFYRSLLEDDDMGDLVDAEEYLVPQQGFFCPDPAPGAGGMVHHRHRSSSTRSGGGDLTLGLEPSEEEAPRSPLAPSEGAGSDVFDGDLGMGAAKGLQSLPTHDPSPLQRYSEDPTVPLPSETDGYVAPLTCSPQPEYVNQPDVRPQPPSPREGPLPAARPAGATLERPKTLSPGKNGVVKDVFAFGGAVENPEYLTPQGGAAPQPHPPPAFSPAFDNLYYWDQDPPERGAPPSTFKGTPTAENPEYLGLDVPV

[3] = reduced viability of SK-BR-3 breast cancer cells – cell-based, 24 h, human, pilot screen (AID 572;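 active = viability at or below 10% of carrier control in both of two separate runs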;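 also: compound exposure lasted between 18 and 24 h rather than exactly 24 h; 100% = carrier-treated control wells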); details: SK-BR-3 viability, CellTiter-Glo luminescence, at 10 µM, stronger effect = lower value
[4] = HUVEC growth inhibition – cell-based, human, primary screen (AID 575;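 active = viability at or below 30% in both replicate assays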;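 also: 100% = median of untreated cell wells with 0.1% DMSO on each plate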); details: HUVEC proliferation, CellTiter-Glo luminescence, 72 h; at 10 µM; stronger effect = lower value
[5] = H69AR cell proliferation blockers – human, duplicate replicates, primary screen (AID 580;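 active = viability at or under a set limit in both replicates, limit being median viability minus 3 SD, cut at about 48% in these data, passing the limit was not always enough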;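 also: 100% = mean luminescence of untreated wells and 0% = no signal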); details: H69AR lung tumor cells viability, ATP luminescence, 72 h; at 10 µM; stronger effect = lower value
[6] = MRP1 drug-resistance reversers in H69AR cells – cell-based, doxorubicin co-treatment, pilot screen (AID 601;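 active = viability loss from added drug above about 55%, and viability with drug at most 40%, in both replicates, limit read from the data, passing the limit was not always enough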); details: CellTiter-Glo, 72 h, at 10 µM; for differential viability (reversal): stronger effect = higher value
[7] = yeast transport mutant growth inhibition pilot in 384-well plates, post-Golgi transport modulator project (AID 636; in the data active = inhibition above about 31%); details: absorbance 615 nm, about 18 h, stronger effect = higher value
[8] = growth suppression of yeast trafficking mutant, preliminary HTS, modulators of trafficking downstream of Golgi apparatus project, 1536-format plate, OD 615 nm (AID 637; in the data active = inhibition above about 30%); details: yeast transport mutant growth, absorbance 615 nm, 18 h; stronger effect = higher value
[9] = S. cerevisiae growth inhibition in permissive medium (OD615), pilot counter-assay for S. cerevisiae lifespan shortening project, permissive growth control (AID 705;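 active = growth inhibition above 25% in both replicates, a cutoff set 3 SD above the mean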); details: OD615, 24 h, at 10 µM, stronger effect = higher value
[10] = S. cerevisiae growth inhibition in restrictive medium, OD615, pilot screen, restrictive growth control, yeast lifespan reduction project (AID 706;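 active = growth inhibition above a set limit, 3 SD over mean compound inhibition, in both replicates, cut at about 43% in these data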;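 also: modified DeaD lifespan yeast strain shifted to restrictive glucose medium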); details: OD615, 48 h, at 10 µM, stronger effect = higher value
[11] = doxorubicin toxicity protection in MRP-1 cells – H69AR cells, CellTiter-Glo, duplicate, MRP-1 activator project, pilot screen (AID 807;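 active = viability increase at or above a cutoff of the median across tested compounds plus 3 SD, cut at about 8.5% in these data, passing the limit was not always enough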;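 also: compound pretreatment 18-22 h then 72 h combined with doxorubicin; 0% = doxorubicin alone and 100% = vehicle without doxorubicin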); details: H69AR viability with doxorubicin, CellTiter-Glo luminescence; at 10 µM; stronger effect = higher value
[12] = viability of HCT116 without oncogenic beta-catenin – human colon tumor cells, pilot screen (AID 823;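 active = cell viability at or below a set limit in both duplicate runs, the limit being the all-compound median minus 4 SD, cut at about 23% in these data, passing the limit was not always enough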;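 also: 0% = wells killed by 20 µM Hyamine and 100% = untreated DMSO cell wells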); details: HCT116 beta-catenin knockout viability, CellTiter-Glo, 60 h; at 10 µM; stronger effect = lower value
[13] = viability of PTEN-null HCT116 cells – cell-based, HCT116 clonal line, CellTiter-Glo, pilot screen (AID 824;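 active = viability at or below 27.92% in each of two runs, the all-compound median minus 4 SD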;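 also: 0% = 20 µM Hyamine control and 100% = vehicle cell control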); details: HCT116 PTEN-deleted viability, 60 h, at 10 µM, stronger effect = lower value
[14] = RAM pathway blockade in budding yeast – dse1pr::URA3 reporter, 5-FOA selection, pilot screen (AID 869;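 active = inhibition over a set limit, the all-compound mean plus 3 SD, in both replicate runs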;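 also: 0% = DMSO wells with no growth and 100% = 10 µM 1-NA-PP1 with full growth; RAM network block rescues cells from 5-FOA so hits raise OD615 growth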); details: S. cerevisiae dse1pr::URA3 5-FOA growth, OD615, 2 d; at 10 µM; stronger effect = higher value; strain carries analog-sensitive mutant Cbk1 kinase
[15] = RAM signaling pathway blockade in yeast – S. cerevisiae, Pdr1DBD-CYC8 efflux-inhibited sensitized strain, primary screen (AID 1298);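 also: 0% = DMSO untreated cells without growth and 100% = 10 µM 1-NA-PP1 full growth; higher means more yeast growth rescued from 5-FOA killing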; details: S. cerevisiae cbk1-as DSE1-URA3 strain, 5-FOA growth OD615, 2 d; at 50 µM; stronger effect = higher value
[16] = H69AR cells + 2 uM doxorubicin, measured here: viability with 2 uM doxorubicin, stronger effect = lower value
[17] = H69AR cells, compound alone cytotoxicity

Cc1c(C)n(C)c2ccc(C(=O)NCc3cccs3)cc12
74.6%: viability [6, 16]
90.7%: viability [6, 17]
93.5%: viability [1]
inactive: Her2 level [2] 87.5% | viability [3] 93.5% | viability [4] 95.7% | viability [5] 90.7% | differential viability (reversal) ([6]; H69AR cells + 2 uM doxorubicin) 16.1% | inhibition [7] -2.8% | inhibition [8] -4.59% | growth inhibition [9] -23.4% | growth inhibition [10] 1.59% | viability increase [11] 3.39% | viability [12] 97.5% | viability [13] 96.8% | inhibition [14] 1.61% | RAM network inhibition [15] 0%

COc1ccccc1NC(=O)CSc1nnc(Cc2cccn2C)n1-c1ccc(F)cc1
96.5%: viability [1]
84.9%: viability [6, 16]
inactive: Her2 level [2] 86% | viability [3] 96.5% | viability [4] 95.4% | viability [5] 71.8% | differential viability (reversal) ([6]; H69AR cells + 2 uM doxorubicin) -13.1% | inhibition [7] -4.8% | inhibition [8] -2.67% | growth inhibition [9] -3.11% | growth inhibition [10] 10.8% | viability increase [11] -4.45% | viability [12] 86.7% | viability [13] 86.8% | inhibition [14] 2.05% | RAM network inhibition [15] 2.25%
71.8%: viability [6, 17]

CC1CN(c2ccc(Oc3ccccc3)cc2)c2nc3c(c(=O)n(CC(N)=O)c(=O)n3C)n2C1 (stereo not given)
79.1%: viability [6, 17]
inactive: Her2 level [2] 101% | viability [3] 107% | viability [4] 77.5% | viability [5] 79.1% | differential viability (reversal) ([6]; H69AR cells + 2 uM doxorubicin) 4.74% | inhibition [7] -4.67% | inhibition [8] -5.17% | growth inhibition [9] -3.86% | growth inhibition [10] 6.34% | viability increase [11] -3.54% | viability [12] 104% | viability [13] 94.4% | inhibition [14] 2.65% | RAM network inhibition [15] 6.01%
107%: viability [1]
74.4%: viability [6, 16]

COc1ccc(N(C)C(=O)CCS(=O)(=O)c2cccc3nonc23)c(OC)c1
89%: viability [1]
inactive: Her2 level [2] 86.5% | viability [3] 89% | viability [4] 95.7% | viability [5] 104% | differential viability (reversal) ([6]; H69AR cells + 2 uM doxorubicin) 9.71% | inhibition [7] -6.71% | inhibition [8] -3.49% | growth inhibition [9] -16.1% | growth inhibition [10] -20.6% | viability increase [11] -0.31% | viability [12] 100% | viability [13] 98.8% | inhibition [14] 1.43% | RAM network inhibition [15] 3.65%
93.9%: viability [6, 16]
104%: viability [6, 17]

CCCc1cc(C(=O)Nc2sc(C)c(C)c2C(=O)OCC)no1
92.6%: viability [6, 17]
86%: viability [1]
inactive: Her2 level [2] 79% | viability [3] 86% | viability [4] 85.8% | viability [5] 92.6% | differential viability (reversal) ([6]; H69AR cells + 2 uM doxorubicin) 0.625% | inhibition [7] -1.79% | inhibition [8] 1.17% | growth inhibition [9] -10.7% | growth inhibition [10] 2.83% | viability increase [11] 2.07% | viability [12] 102% | viability [13] 97.9% | inhibition [14] 3.55% | RAM network inhibition [15] 7.13%
92%: viability [6, 16]
